# In PubChem BioAssay AID1347131 (National Center for Advancing Translational Sciences (NCATS), 2019):
# Out of some 410,000 compounds screened, about 2,000 (0.49%) were called active. About 8% were inconclusive and are not listed. This is one part of a sample in which actives are shown more often than they occur. Values without a mark were called inactive. Calls come from the whole dose curve; tested in HEK293 reporter line.
# Experiment: qHTS Assay for Foot and Mouth Disease Virus Antivirals: Primary Screen against the MLPCN compound library; note: nearly all actives have a fitted effect of over 55% in size
# Conditions: FMDV antiviral cell-based qHTS; series mostly up to 57.9 µM; activity, negative = inhibition: at the top concentration
# Potency is the fitted concentration of half-maximal effect.
Compound,Potency,"activity, negative = inhibition [%]"
CN1CCN(c2ccc(NC(=O)c3ccc4ccccc4c3)cc2)CC1,22.4 µM (active),–
O=S(=O)(c1cccs1)N1CCN(CCc2ccccc2)CC1,–,-43.5
O=C(Nc1ccc(N2CCN(c3ccc(C(F)(F)F)cn3)CC2)nc1)c1cccs1,–,-22
Cc1ccc(S(=O)(=O)N(C)C)cc1NC(=O)COc1cccc(-n2cnnn2)c1,–,-30.7
COc1ccccc1N1CCN(c2ncnc3c2cnn3-c2ccc(C)cc2)CC1,–,-32.8
COc1ccc(-c2cc(-c3ccccc3O)[nH]n2)cc1,–,-68.9
COc1cc2c(cc1NC(=O)c1cc(-c3ccncc3)nc3ccccc13)oc1ccccc12,–,-31.8
COc1ccc2c(c1OC)C(=O)N1c3ccccc3C(=O)N(c3ccccc3F)C21 (stereo not given),–,-36.1
O=C1NC(=O)N(CCc2ccc(F)cc2)C(=O)/C1=C/C=C/c1ccccc1,10 µM (active),–
COc1ccccc1[C@]1(C)ON(c2ccccc2C(F)(F)F)C1=O,14.1 µM (active),–
NC(=O)c1ccsc1NC(=O)CCS(=O)(=O)c1ccc(F)cc1,–,-36.9
COc1ccc(CNC(=O)Cn2c(=O)nc(-c3ccccc3)c3ccccc32)cc1OC,20 µM (active),–
COC(=O)c1[nH]c2ccccc2c1NC(=O)CN1CCN(c2cccc(OC)c2)C(C)C1 (stereo not given),28.2 µM (active),–
Clc1ccc(OCc2nc(-c3ccccn3)no2)c(Br)c1,20 µM (active),–
CCOC(=O)/C=C/C(=O)Nc1ccc(S(=O)(=O)N2CCCCCC2)cc1,–,-33.1
Cc1[nH]c2ccccc2c1C(=O)CN1C(=O)C(=O)N(CCC2=CCCCC2)C1=O,–,-31.7
O=S(=O)(N/N=C\c1cccc(F)c1)c1ccccc1,–,113
COc1ccc(Oc2ncc3nc(-c4ccccc4)c(=O)n(CCC#N)c3n2)cc1,–,-39
CCOc1ccc(C(=O)Nc2ccc3nc(SCC(=O)N(C)c4ccccc4)sc3c2)cc1,–,-42.4
FC(F)(F)c1cc(-c2cccs2)nc(-n2cc(Br)cn2)n1,–,-39.4
CC(C)(C)n1ncc2c(=O)n(CC(=O)NCc3ccccc3)cnc21,20 µM (active),–
CCc1ccc(C(=O)C[n+]2cccc3cc(OC)ccc32)cc1,8.91 µM (active),–
CC(NC(=O)C1CCN(CCOc2ccc(Cl)cc2)CC1)c1cccc2ccccc12 (stereo not given),–,-31.2
Cc1ccc(CS(=O)(=O)c2ncc(Cl)c(C(=O)Nc3nc4ccc(F)cc4s3)n2)cc1,–,-48.8
Cc1cc(C)nc(NS(=O)(=O)c2ccc(-n3cccc3)cc2)n1,–,116

Compound,Potency,"activity, negative = inhibition [%]"
CCOC1=C2CN(S(=O)(=O)c3ccc(C)cc3)[C@H](c3ccccc3)C[C@@H]2N(S(=O)(=O)c2ccc(C)cc2)[C@H](c2ccccc2)C1,–,-33
COCC(C)n1c(C)cc(C(=O)COC(=O)c2cc(=O)[nH]c3ccccc23)c1C (stereo not given),–,-25.1
N=c1ccn(Cc2ccc(Cl)c(Cl)c2)cc1,–,-6.86
COc1cccc(N2CCN(c3c4c(nc5nncn35)CCC4)CC2)c1,14.1 µM (active),–
Cc1ccc2nc(-c3ccc(NC(=O)CCN4C(=O)c5ccccc5C4=O)cc3)sc2c1,7.08 µM (active),–
O=C1NC(=O)N(Cc2ccccc2)C(=O)/C1=C\N1CCCc2ccccc21,–,-2.94
O=C(Nc1ccc2c(c1)OCO2)c1cc(-c2ccc(Br)cc2)on1,–,-34.7
COc1cccc(NC(=S)NCc2cccs2)c1,–,133
O=C(N/N=C/c1cccc([N+](=O)[O-])c1)c1ccc(CN2CCOCC2)cc1,–,-38.8
O=C(CNc1ccc(F)cc1F)NC(=O)NCc1ccco1,–,-30.5
Cc1ccc(CN2CCc3nc(N4CCN(c5ccccc5F)CC4)ncc3C2)s1,–,-43.3
C=C(C(=O)c1ccccc1)C(c1ccccc1)C(C)C(=O)c1ccccc1 (stereo not given),–,-30.2
Cc1nc2cc(C(F)(F)F)ccc2n1C1CCN(Cc2nnnn2Cc2cccs2)CC1,–,-47.6
CC1CC(=O)N(c2ccc(NCCc3ccc(O)cc3)c([N+](=O)[O-])c2)C1=O (stereo not given),25.1 µM (active),–
CN(c1ccccc1)S(=O)(=O)c1ccc(C(=O)Nc2ccncc2)cc1,–,-22.9
CCCC(=O)Nc1cccc(NC(=O)c2cccc([N+](=O)[O-])c2C)c1,–,-33.7
CC1Cc2nc(SCC(=O)N3CCN(c4ccccc4)CC3)n(C)c(=O)c2S1 (stereo not given),–,-31.1
Cc1ccc2nc(NC(=O)CSc3nccn3Cc3ccc(F)cc3)sc2c1,–,-21.8
O=C1NC(=O)N(c2ccc3c(c2)OCO3)C(=O)/C1=C/c1ccsc1,–,-40.4
Cc1nn(CC(C)C)c(Cl)c1C(=O)N(C)CC(=O)Nc1ccc(Cl)cc1,–,-43.7
[N-]=[N+]=CC(=O)C(Cc1ccccc1)N1C(=O)c2ccccc2C1=O (stereo not given),–,-32.3
Cc1ccc(-c2noc(CCC(=O)NCCN3CCc4ccccc4C3)n2)cc1,–,-32.9
Cc1nc(NC(=O)c2cc3ccccc3o2)sc1C,17.8 µM (active),–
CCOC(=O)c1ccccc1NC(=O)CN1CCC(n2nnc3cc(C(F)(F)F)ccc32)CC1,–,-33.7
CCOc1ccc(C=NNC(=O)c2cccc3ccccc23)cc1OCC,–,-38.1
